Screening data from PubChem.
CXXC DNA block – MLL CXXC-DNA interaction inhibition; Q03164; MLL-CXXC / FITC-HOXA9 DNA fluorescence polarization; Potency, µM (highest dose often 115 µM), for inactives: at the top dose activity change, negative = inhibition, actives largely listed as inhibitors; 290,000 tested, 0.037% active; AID 2662; active = well fitted inhibition curve with a large enough effect in the polarisation, with a control signal flat, not every such curve was filed as active; inconclusive = small, poorly fitted or top-dose-only effect, or effect the other way, or a change in a side signal; inactive = no such curve, though single readings can be large or run the other way; the % refers to the polarisation; note: potency is the fitted concentration of half-maximal effect
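Fluorescence polarization: 7 uM MLL-CXXC (stock) preincubated 5 min with compounds, then 50 nM fluorescein-HOX-A9 DNA (stock) added; 30 min ambient. Buffer 50 mM Tris-HCl pH 7.5, 50 mM NaCl, 1 mM DTT, 0.05% BSA.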
Menin-MLL TR inh – displaces Texas Red mutant MLL peptide from human menin; O00255; Menin + Texas Red MLL mutant peptide, fluorescence polarization; Potency, µM (top dose mostly 61.6 µM), without a hit: at the top dose FP activity change, negative = inhibition, actives largely listed as inhibitors; 270,000 tested, 0.23% active; active = well fitted inhibition curve with a large enough effect in the polarisation, with a control signal flat, not every such curve was filed as active; inconclusive = small, poorly fitted or top-dose-only effect, or effect the other way, or a change in a side signal; inactive = no such curve, though single readings can be large or run the other way; the % refers to the polarisation; note: potency is the fitted concentration of half-maximal effect; % of control where 0% means no effect
Target sequence (O00255 whole entry, looked up): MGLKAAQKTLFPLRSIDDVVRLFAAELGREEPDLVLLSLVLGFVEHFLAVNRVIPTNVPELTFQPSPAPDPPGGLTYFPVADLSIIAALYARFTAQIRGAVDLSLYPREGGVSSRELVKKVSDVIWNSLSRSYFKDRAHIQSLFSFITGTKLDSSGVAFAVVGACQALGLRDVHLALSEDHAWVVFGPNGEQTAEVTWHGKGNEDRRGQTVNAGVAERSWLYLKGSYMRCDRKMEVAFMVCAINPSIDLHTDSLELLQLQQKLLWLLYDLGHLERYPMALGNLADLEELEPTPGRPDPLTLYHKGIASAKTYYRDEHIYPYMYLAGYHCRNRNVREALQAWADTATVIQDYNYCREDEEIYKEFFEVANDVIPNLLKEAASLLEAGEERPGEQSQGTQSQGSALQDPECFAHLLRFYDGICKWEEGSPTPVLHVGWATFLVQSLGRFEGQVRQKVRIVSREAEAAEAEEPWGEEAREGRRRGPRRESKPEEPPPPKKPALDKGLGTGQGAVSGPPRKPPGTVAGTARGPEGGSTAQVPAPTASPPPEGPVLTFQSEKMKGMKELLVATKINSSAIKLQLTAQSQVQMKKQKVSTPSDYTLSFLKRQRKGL
ERG-DNA inh – inhibitors of human ERG Ets domain-DNA interaction; P11308; AID 624246; 370,000 tested, 0.028% active; Potency, µM (titrated, usually from 76.9 µM), for inactives: at the highest dose FP activity, negative = inhibition, actives largely listed as inhibitors; fluorescence polarization, His-ERG Ets domain / labelled DNA; active = well fitted inhibition curve with a large enough effect in the polarisation, with a control signal flat; inconclusive = small, poorly fitted or top-dose-only effect, or effect the other way, or a change in a side signal; inactive = no such curve, though single readings can be large or run the other way; the % refers to the polarisation;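 note: polarization taken with two DNA probes labelled with fluorescein and Texas red; potency is the fitted concentration of half-maximal effect; % of control where 0% means no effect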
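His-tagged ERG Ets domain (1 uM in the protein solution; 300mM KCl, 50mM Tris-HCl, 1mM EDTA, 1mM DTT, pH 7.5) received compound, then a probe mix of 5 nM fluorescein-DNA and 100nM Texas-615-DNA. Fluorescence polarization was read for both dyes.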
Menin-MLL FL inh – inhibitors of human menin-MLL interaction, wild-type MLL peptide. Fluorescence polarization, fluorescein-MLL peptide displacement from menin. FP activity change, % at 61.4 µM. 290,000 tested, under 10 active. AID 1766; active = well fitted curve in the direction sought with a large enough effect in the polarisation, not every such curve was filed as active; inconclusive = small, poorly fitted or top-dose-only effect, or effect the other way, or a change in a side signal; inactive = no such curve, though single readings can be large or run the other way; the % refers to the polarisation; note: % of control where 0% means no effect
GoLoco inh red – RGS12 GoLoco-Gai1 interaction inhibition; Potency, µM (top dose mostly 61.6 µM), without a hit: at the highest dose activity, negative = inhibition, actives largely listed as inhibitors; AID 880; Gai1:RGS12 GoLoco peptide FP, rhodamine, 10 min; 230,000 tested, 0.44% active; P63096; active = well fitted inhibition curve with a large enough effect, not every such curve was filed as active; inactive = no such curve, though single readings can be large or run the other way; note: potency is the fitted concentration of half-maximal effect; % is set by controls: 0 for no effect and ±100 for the full control effect; nearly all actives have a fitted effect of over 30% in size
Starred values were filed as active, the others as inactive; i = inactive; ? = inconclusive; / = no result shown; [ ] = another dose, or the depositor's remark. Only a selection was taken, and hits are over-represented in it overall.

SMILES	CXXC DNA block	Menin-MLL TR inh	ERG-DNA inh	Menin-MLL FL inh	GoLoco inh red
O=C(O)c1cc(O)c2c(c1)[C@@H]([C@H]1c3cc(C(=O)O)cc(O)c3C(=O)c3c(O[C@@H]4O[C@H](CO)[C@@H](O)[C@H](O)[C@H]4O)cccc31)c1cccc(O[C@@H]3O[C@H](CO)[C@@H](O)[C@H](O)[C@H]3O)c1C2=O	/	/	-12%	/	/
COc1ccc(NCc2ccc(OC)c(Cn3ccnc3)c2)c(OC)c1	11%	13µM*	-3%	4	/
Cc1c2cc(O)c(=O)cc-2oc2cc(O)c(O)cc12	?	?	?	?	7.9µM*
O=C(NCCO)Nc1ccc2nc(-c3ccco3)c(-c3ccco3)nc2c1	35µM*	?	/	?	-31%
OC(COc1ccc(F)cc1)CN1CCN(CC(O)COc2ccc(F)cc2)CC1 (centres undefined)	10%	-17%	-6%	0	/
O=c1c(=O)n(-c2ccccc2)ccn1Cc1c(F)cccc1Cl	/	/	0%	/	/
CC1(C)CC(N2CCCC2)=CC(=[N+]2CCCCC2)C1	25%	-11%	5%	-4	6.3µM*
Cc1ccc(N2C(=O)C3CC(c4ccccc4)=C4C5C=CC(C6C(=O)N(c7ccc(C)cc7C)C(=O)C56)C4C3C2=O)c(C)c1 (centres undefined)	12%	/	-6%	1	32µM*
CC(=O)OCC(NC(=O)C1CCCN1C(=O)OC(C)(C)C)C1OC(n2cc(F)c(=O)[nH]c2=O)C(OC(C)=O)C1OC(C)=O (centres undefined)	/	-12%	/	4	/
COc1ccc(C(=O)OCC[N+]2(C)CCOCC2)cc1	-1%	3%	-6%	-4	7.9µM*
COc1ccc2oc(=O)c(C(=O)C[n+]3cccc(C)c3)cc2c1	-9%	-2%	12%	0	10µM*
CCCCN1C(=O)N(C)C2NC(=O)NC21 (centres undefined)	10%	-12%	1%	1	2%
C[N+]1(CCCCSc2ccc(O)cc2)CCCCC1	8%	8%	-2%	8	0.63µM*
CCn1c2ccccc2c2cc(/C=N/NC(=O)c3ccccc3)ccc21	19%	25µM*	-3%	3	5%
Cc1ccc(NC(=O)Cn2c(C)cc(C)c(C#N)c2=O)cc1	/	/	0%	/	/
COc1ccc(C(=O)NNC(=O)C(Cc2ccc(O)cc2)NC(=O)c2ccccc2NC(=O)c2ccc(OC)cc2)cc1 (centres undefined)	12%	?	29%	-1	5%
Cc1ccccc1-n1c(C)cc(/C=N/Nc2ccc([N+](=O)[O-])cn2)c1C	2%	/	-17%	15	3.2µM*
NCCC[C@@H](CC(=O)N[C@@H]1CCNC[C@H]1C(=O)N[C@H](CC(=O)N[C@@H](CCC(=O)O)CC(=O)O)Cc1c[nH]c2ccccc12)NC(=O)C[C@H](Cc1c[nH]c2ccccc12)NC(=O)[C@@H]1CCCC[C@H]1N	/	-11%	/	0	-1%
COc1cccc(/C=C2/C(=O)NN(c3ccccc3)C2=O)c1	-3%	0%	19%	-4	/
O=c1[nH]n(-c2ccccc2)c(=O)c(Cl)c1Cl	0%	13µM*	5%	2	6%
O=C(Cn1c2[n+](c3ccc(C(F)(F)F)cc31)CCCCC2)Nc1ccc(Br)cc1	-1%	-16%	2%	1	18µM*
CC(C)NC(=O)CCC(=O)N1Cc2ccccc2Oc2ncccc21	/	/	5%	/	/
CCn1c(/C=C/N(C(C)=O)c2ccccc2)[n+](CCCS(=O)(=O)[O-])c2cc(Cl)c(Cl)cc21	-28%	-7%	1%	-5	12%
CCOC(=O)NNc1ccc2nonc2c1[N+](=O)[O-]	40µM*	/	-8%	-2	-33%
COc1cccc(/C=N/NC(=O)c2cc(-c3cccn3C)n[nH]2)c1	13%	35µM*	3%	2	10%
SMILES	CXXC DNA block	Menin-MLL TR inh	ERG-DNA inh	Menin-MLL FL inh	GoLoco inh red
COc1ccc(CCNC(=O)Cc2c(C)c3c(cc(C)c4c(C)coc43)oc2=O)cc1OC	/	/	-1%	/	/
COC(=O)c1ccc(O)cc1	-8%	5%	5%	2	-82%
Cc1ccc(/C=C/C(=O)Nc2ccc(S(=O)(=O)Nc3onc(C)c3C)cc2)cc1	-6%	/	28µM*	/	/
CC(C)OCC1CO1 (centres undefined)	/	/	-1%	/	25µM*
N#Cc1ccc(-c2csc(NC(=O)c3ccc(S(=O)(=O)N4CCc5ccccc5C4)cc3)n2)cc1	-3%	11µM*	/	10	22%
COc1ccc(C(=O)NCC(c2ccc3c(c2)OCO3)N2CCN(c3ccccc3F)CC2)cc1 (centres undefined)	/	/	4%	/	/
COc1ccc(N)c2c1C(=O)c1ccccc1C2=O	?	?	?	1	48%
CCc1cc2c(-c3ccccc3)cc(=O)oc2c2c1OCN(Cc1ccc(F)cc1)C2	/	/	-1%	/	/
Cc1cccc(NC(=O)c2sc3nc(-c4cc5ccc(O)cc5oc4=O)[nH]c(=O)c3c2C)c1	/	/	0%	/	/
COc1ccc(OCC(O)CN2C(=O)c3ccccc3C2=O)cc1 (centres undefined)	?	0%	13µM*	1	/
COc1ccc(OCCn2c(C)nc3cc(C)c(C)cc32)cc1	/	/	1%	/	/
COC(=O)c1sc2cccc(F)c2c1S(=O)(=O)N1CCN(c2ccc(F)cc2)CC1	/	/	-1%	/	/
O=C(O)c1ccccc1-c1oc2cc(O)ccc2c(=O)c1Oc1ccccc1	/	-18%	/	-4	-23%
O[N+]1=CC=CCC1=S.On1ccccc1=S.[Zn]	/	0%	/	0	0%
COc1ccc(C(=O)Nc2ccc(NC(=O)c3cccs3)cc2)cc1Cl	3%	7.1µM*	5%	4	-10%
O=[N+]([O-])c1cccc(CN2C(COCc3ccccc3)CCC=CS2(=O)=O)c1 (centres undefined)	/	37%	/	2	/
Cc1ccc(Cl)cc1NC(=O)C(=O)NCC(c1cccnc1)N1CCc2ccccc21 (centres undefined)	/	/	4%	/	/
NCCC[C@@H](CC(=O)N[C@@H]1CCNC[C@H]1C(=O)N[C@H](CC(=O)N[C@@H](CCC(=O)O)CC(=O)O)Cc1ccccc1)NC(=O)C[C@H](Cc1c[nH]c2ccccc12)NC(=O)[C@@H]1CCCC[C@H]1N	/	-11%	/	17	20µM*
CCN1/C(=C/c2sc(-c3ccccc3C)c[n+]2C)Sc2ccccc21	0%	25µM*	5%	-2	10µM*
c1ccc2[nH]c(SN3CCOCC3)nc2c1	-11%	5%	/	-2	8.9µM*
COc1ccc(OCC(O)CN2CCN(c3ccc(OC)cc3)CC2)cc1 (centres undefined)	-6%	35µM*	6%	-28	/
COC(=O)c1c(C(=O)OC)c2cccc3cc(-c4ccccc4)c4ccc1c4n32	-3%	?	0%	?	18µM*
Cc1c(OC(=O)c2ccc([N+](=O)[O-])cc2)c2c(c[n+]1C)COC(C)(C)OC2	0%	3%	-15%	-10	13µM*
CCOC(=O)c1c(C)oc2c1c(C=NCC1CCCO1)c(O)c1ccccc12 (centres undefined)	-5%	?	-9%	7	9%
Cc1[nH]n(-c2ccccc2)c(=O)c1N=Nc1ccc(C(=O)O)cc1	2%	?	-8%	-2	/
Cc1ccc(F)cc1-c1ccc(C(=O)N=C(N)N)o1	/	5%	/	-1	/
CCOC(=O)Cn1c(C)[n+](C)c2cc(Cl)c(Cl)cc21	0%	-3%	-10%	-2	-1%
O=C(Cn1sc2ccccc2c1=O)NC12CC3CC(CC(C3)C1)C2	-28%	-8%	-2%	0	28µM*
